Screens from PubChem.
GRK2 inh – human GRK2 inhibition via aptamer displacement; P25098; bead flow cytometry, FAM-aptamer displacement from GRK2; inhibition of aptamer binding, % at 10 µM; 330,000 tested, 0.59% active; AID 488847;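 active means inhibition of aptamer binding above 40%, roughly 3 SD of noise, on plates passing a quality check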;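 further: median bead fluorescence of bound FAM aptamer so fluorescent compounds give negative values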
Target sequence (P25098 whole entry, looked up): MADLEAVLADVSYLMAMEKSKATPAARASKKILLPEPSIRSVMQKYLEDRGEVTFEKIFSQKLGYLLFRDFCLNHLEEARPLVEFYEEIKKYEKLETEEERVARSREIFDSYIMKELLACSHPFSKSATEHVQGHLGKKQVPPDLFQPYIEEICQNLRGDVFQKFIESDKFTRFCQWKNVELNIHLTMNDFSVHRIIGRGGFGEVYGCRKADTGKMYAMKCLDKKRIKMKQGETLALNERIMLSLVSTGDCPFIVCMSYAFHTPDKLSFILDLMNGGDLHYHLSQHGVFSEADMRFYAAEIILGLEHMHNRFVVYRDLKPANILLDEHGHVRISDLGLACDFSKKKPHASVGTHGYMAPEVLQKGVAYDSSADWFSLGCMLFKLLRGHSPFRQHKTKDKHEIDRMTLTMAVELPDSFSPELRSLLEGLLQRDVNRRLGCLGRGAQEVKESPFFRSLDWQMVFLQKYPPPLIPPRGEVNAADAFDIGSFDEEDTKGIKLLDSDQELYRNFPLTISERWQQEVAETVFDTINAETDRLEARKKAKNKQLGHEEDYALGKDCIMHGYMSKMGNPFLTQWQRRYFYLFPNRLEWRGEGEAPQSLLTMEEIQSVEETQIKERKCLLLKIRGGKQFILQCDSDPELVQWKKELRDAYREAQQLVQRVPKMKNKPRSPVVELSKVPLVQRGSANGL
MEKK3 PB1 HTS – modulators (inhibitors or enhancers) of MEK5 binding to human MEKK3 PB1 domain | Q99759 | bead-based flow cytometry, Alexa488-MEK5 binding to MEKK3; actives lie on both sides; 0 = blocked by unlabeled MEK5, 100 = vehicle | 290,000 tested, 1.4% active | binding response (% of control), % at 10 µM;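 active means binding response more than 3 SD above or below the average of its plate-row segment, actives on both sides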;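 further: Alexa488 bead fluorescence after subtracting the streptavidin-only scavenger bead signal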
MEKK2wt PB1 HTS – raises or lowers MEK5 binding to wildtype human MEKK2 PB1 domain; binding response (% of control), % at 10 µM; AID 1531; 290,000 tested, 1.1% active; Q9Y2U5; bead flow cytometry, Alexa488-MEK5 binding to MEKK2 WT; actives lie on both sides; in the data active means binding response below about 67% or above about 130%
MEKK2 mut-MEK5 – signal of MEK5 binding to mutant human MEKK2 PB1 domain; bead flow cytometry, Alexa488-MEK5 binding to MEKK2 mutant; percent response, % at 10 µM; 290,000 tested, 0.35% active; in the data active means percent response above about 24%, passing the limit was not always enough
MEKK2wt confirm – raises or lowers MEK5 binding to wildtype human MEKK2, retest; binding response (% of control), % at 10 µM; shares compounds with MEKK3 PB1 HTS; bead flow cytometry, Alexa488-MEK5 binding to MEKK2 WT; actives lie on both sides; AID 1892; 5,900 tested, 2.4% active; in the data active means binding response below about 16% or above about 210%; inactive means in between
MEKK2mut confirm – signal of MEK5 binding to mutant human MEKK2, retest. bead flow cytometry, Alexa488-MEK5 binding to MEKK2 mutant. 5,900 tested, 2% active. shares compounds with MEKK3 PB1 HTS. percent response, % at 10 µM; in the data active means percent response mostly above about 71%, no sharp cut-off; inactive means mostly below about 38%;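 further: higher means compound restores mutant binding toward wildtype level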
MEKK3-MEK5 inh – confirmation of inhibitors of MEK5 binding to human MEKK3; bead flow cytometry, Alexa488-MEK5 binding to MEKK3; hits give low values; binding response (% of control), % at 10 µM; 5,900 tested, 1.8% active; shares compounds with MEKK3 PB1 HTS; AID 1894;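 active means binding response below 72% of control, or above a set upper limit, though filed actives all read lower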;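 further: 100% = DMSO only wells and 0% = binding blocked by excess unlabeled MEK5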
* marks the source's active call; other numbers are inactive results; . = not tested or not shown; [ ] = dose if it differs, or a comment. In the library only some 2.5% were active in any assay of this set; here they are far more common.

SMILES	GRK2 inh	MEKK3 PB1 HTS	MEKK2wt PB1 HTS	MEKK2 mut-MEK5	MEKK2wt confirm	MEKK2mut confirm	MEKK3-MEK5 inh
OC(COC(c1ccc(F)cc1)c1ccc(F)cc1)CN1CCc2ccccc2C1 (stereo not drawn)	8	136*	112	1	115	5	100
O=C1C2C3CCC(C3)C2C(=O)N1c1ccc2ccccc2c1 (stereo not drawn)	1	101	112	9	.	.	.
CCOc1ccc2nc(C)cc(C(=O)O)c2c1	0	0.0*[inhibitor]	-7.0*[inhibitor]	-23	120	12	100
CCOc1ccc(-c2noc(=O)[nH]2)cc1	1	23*[inhibitor]	39*[inhibitor]	-33	107	3	103
CCOC(=O)C1C(=O)OC(C)(C)C1C(C)C(=O)c1ccc(C)cc1C (stereo not drawn)	0	1.0*[inhibitor]	-2.0*[inhibitor]	-26	96	15	102
COc1ccc(N(C)C(=O)c2cc3c(Cl)nc4ccccc4c3s2)cc1	2	99	113	9	.	.	.
CSc1ccc(S(=O)(=O)N2CCC(C(=O)Nc3ccc(NC(C)=O)cc3)CC2)cc1	0	102	101	5	.	.	.
Cc1ccccc1NC(=S)NCCc1ccc(S(N)(=O)=O)cc1	2	105	103	-1	.	.	.
CCc1nc(SCC(=O)Nc2nnc(CC)s2)c2c(C)c(C)sc2n1	2	102	104	1	.	.	.
COc1cccc(CNC(=O)[C@H](C)NC(=O)C2CCN(S(=O)(=O)c3ccccc3)CC2)c1	3	102	101	3	.	.	.
CCCCCCOc1ccc(/C(C)=N/NC2=NCCN2)cc1[N+](=O)[O-]	0	109	203*	46	226*	68	112
Cc1ccc2c(c1)N(C(C)C(=O)NCc1ccc3c(c1)OCO3)C(=O)CO2 (stereo not drawn)	2	30*[inhibitor]	29*[inhibitor]	-14	130	12	107
COc1ccc(Oc2cc(NN3CCCCC3)c([N+](=O)[O-])cc2[N+](=O)[O-])cc1OC	2	103	96	2	.	.	.
O=C(/C=C/c1ccc(F)cc1)N1CCN(c2ncccn2)CC1	3	100	98	2	.	.	.
COc1ccc(CCNC(=O)CSc2ccc(-c3ccccc3)nn2)cc1	0	131*	104	0	99	-12	97
CCN1C/C(=C/c2ccc(N3CCOCC3)cc2)C(=O)/C(=C/c2ccc(N3CCOCC3)cc2)C1	0	93	26*[inhibitor]	-23	80	-11	92
COc1cc(/C=C(/C(=O)O)c2ccc(-c3ccccc3)cc2)cc(OC)c1OC	2	103	104	3	.	.	.
CC(=O)NCCNc1ccc([N+](=O)[O-])cn1	2	99	100	-1	.	.	.
CCOC(=O)c1ccc(NC(=S)NC2CC(C)(C)NC(C)(C)C2)cc1	0	116	129	11	.	.	.
Cc1cc(Cl)c(S(=O)(=O)N2CCCC2)cc1OCC(N)=O	3	103	103	2	.	.	.
Cc1ccc(-n2cc(CNCCCn3ccnc3C)c(-c3ccc(F)cc3)n2)cc1	0	115	306*	178*	204	77*	116
COc1ccc(NC(=O)CC(C(=O)O)C(C)c2ccccc2)cc1 (stereo not drawn)	0	108	160*	29*	103	-3	101
CC(C(=O)Nc1cccc([N+](=O)[O-])c1)N1CCN(C/C=C/c2ccccc2)CC1 (stereo not drawn)	0	102	115	3	.	.	.
CCCn1c(O)c(C=Nc2ccccc2)sc1=S	2	100	82	-7	.	.	.
Cc1ccc[n+](CC(=O)Nc2cc(C(F)(F)F)ccc2Cl)c1	0	91	95	-4	.	.	.
SMILES	GRK2 inh	MEKK3 PB1 HTS	MEKK2wt PB1 HTS	MEKK2 mut-MEK5	MEKK2wt confirm	MEKK2mut confirm	MEKK3-MEK5 inh
CCOC(=O)N1CCN(c2c(N3CCN(c4ccccc4F)CC3)c(=O)c2=O)CC1	1	72*[inhibitor]	82	-5	75	-23	70*
Cn1c(SCC(=O)CC(=O)Nc2ccccc2)nnc1-c1ccc(O)cc1	3	103	98	-3	.	.	.
COc1ccc(NC(C)c2ccccc2)cc1 (stereo not drawn)	.	100	94	-6	.	.	.
Cn1c(-c2ccc(C(C)(C)C)cc2)n[nH]c1=S	1	81*[inhibitor]	92	-9	111	9	105
COc1ccc(N2CCN(C(=O)CSc3ccc(C)cc3)CC2)cc1	4	130*	114	0	107	6	104
CCOc1ccc(NC(=O)CSc2nnc(Cc3ccccc3)c(=O)n2N)cc1	1	.	.	.	.	.	.
O=C(CCCc1nc(-c2ccccc2Cl)no1)NCc1cccnc1	0	123*	117	9	100	0	100
Cc1c(C(=O)NCCSCc2c(F)cccc2Cl)cnn1-c1ccc(Cl)cc1	0	129*	128	28	97	-3	102
Cc1ccc2sc(N(CCCN(C)C)C(=O)c3ccc(S(=O)(=O)N4CCCCCC4)cc3)nc2c1C	0	.	.	.	.	.	.
C=CCN(c1ccc(C(=O)Nc2cccc(C)c2)cc1)S(C)(=O)=O	0	95	98	-7	.	.	.
Cn1c(N2CCN(C(=O)NCc3ccccc3)CC2)nc2ccccc21	0	102	108	2	.	.	.
CCOC(=O)c1ccc(NC(=O)Cn2nnc(-c3ccccc3)n2)cc1	0	120	134*	11	107	2	104
O=C1NC2(CCCC2)N=C1c1ccc(F)cc1	14	122*	118	4	99	8	100
CCCCC(CC)Cn1c(N)c(C#N)c2nc3ccccc3nc21 (stereo not drawn)	0	118	183*	54*	100	-1	105
CCn1c(O)c(/C=C/C=C/C=Nc2ccccc2)sc1=S	0	87	59*[inhibitor]	-1	84	-7	93
COC(=O)CCC(=O)OC1(C)C(=O)C2=CN(c3ccccc3)C(c3ccc(OC)cc3)=CC2=C(Br)C1=O (stereo not drawn)	13	75*[inhibitor]	-5.0*	5	89	-4	91
COCCn1c(SCC(=O)Nc2ccc(OC)cc2)nnc1-c1ccoc1C	1	105	98	-3	.	.	.
Cn1c(-c2ccc(C=O)s2)nc2c3ccccc3c3ccccc3c21	4	90	63*[inhibitor]	-19	75	-12	94
